Measurements from PubChem BioAssay (EPA / NIEHS).
Some compounds were tested as several samples or in several runs, with calls that do not always agree. Calls of active or inactive are those of the source. Rule for the calls: active = hit-call score of the fitted dose curve at least 0.9, where 1 is the maximum; inactive = score below 0.9.

Columns and labels:
[1] = read-out: Interleukin-8 (IL8), CXCL8 (gene 3576); experiment: BSK_LPS_IL8: BioMAP Diversity Plus: LPS Assay for Interleukin-8 (IL8) Biomarker Activity (AID 2283078); settings: primary human HUVEC with PBMC; actives raise or lower the signal
Method in brief: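 HUVEC + PBMC co-culture, LPS-activated; test chemicals dosed, IL-8 read by ELISA at 24 h. Bidirectional curve fit vs DMSO baseline (gain or loss of signal).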

[2] = BSK_LPS_SRB: Viability Assessment in the BioMAP Diversity Plus: LPS Assay (AID 2283079); settings: primary human HUVEC with PBMC;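 note: total protein by sulforhodamine B absorbance as a cytotoxicity measure; measured one day after compound addition; fitted in both directions against DMSO so loss or gain of signal counts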
Method in brief: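 HUVEC + PBMC co-culture, LPS-stimulated; compound 24 h. 10% TCA fix, 0.1% SRB stain, A560. Bidirectional fit vs DMSO.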

[3] = read-out: Interleukin-1 alpha (IL1a), IL1A (gene 3552); experiment: BSK_LPS_IL1a: BioMAP Diversity Plus: LPS Assay for Interleukin-1 alpha (IL1a) Biomarker Activity (AID 2283080); settings: primary human HUVEC with PBMC; actives raise or lower the signal
Method in brief: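 HUVEC/PBMC co-culture, LPS system; 24 h after dosing; IL-1a by ELISA; gain or loss of signal fitted bidirectionally vs DMSO baseline.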

[4] = read-out: Monocyte Chemoattractant Protein-1 (MCP1), CCL2 (gene 6347); experiment: BSK_LPS_MCP1: BioMAP Diversity Plus: LPS Assay for Monocyte Chemoattractant Protein-1 (MCP1) Biomarker Activity (AID 2283081); settings: primary human HUVEC with PBMC; actives raise or lower the signal;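 for AC50: secreted MCP-1 protein quantified by ELISA in culture supernatant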
Method in brief: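 ELISA read-out of MCP-1 after 24 h chemical dosing of a human umbilical vein endothelial cell/peripheral blood mononuclear cell co-culture stimulated with LPS. Gain or loss of signal fitted relative to DMSO controls.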

[5] = BSK_LPS_PGE2: BioMAP Diversity Plus: LPS Assay for Prostaglandin E2 (PGE2) Biomarker Activity (AID 2283082); settings: primary human HUVEC with PBMC; actives raise or lower the signal;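 for AC50: secreted prostaglandin E2 measured by ELISA in LPS-stimulated co-culture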
Method in brief: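 LPS-activated HUVEC/PBMC co-culture; cmpd dosed, 24 h; PGE2 by ELISA; bidirectional fit vs DMSO; SRB (0.1%, TCA-fixed, 560 nm) in parallel plates for overt cytotox.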

[6] = read-out: Macrophage colony-stimulating factor (MCSF), CSF1 (gene 1435); experiment: BSK_LPS_MCSF: BioMAP Diversity Plus: LPS Assay for Macrophage colony-stimulating factor (MCSF) Biomarker Activity (AID 2283083); settings: primary human HUVEC with PBMC; actives raise or lower the signal
Method in brief: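 HUVEC + PBMC co-culture (human primary), 24 h post-dose; M-CSF by ELISA; gain/loss of signal fitted bidirectionally vs DMSO baseline.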

[7] = read-out: Tissue Factor, F3 (gene 2152); experiment: BSK_LPS_TissueFactor: BioMAP Diversity Plus: LPS Assay for Tissue Factor Biomarker Activity (AID 2283084); settings: primary human HUVEC with PBMC; actives raise or lower the signal
Method in brief: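 HUVEC/PBMC co-culture, LPS-activated; CD142 ELISA read 24 h post-dose; bidirectional curve fit vs DMSO negative control.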

[8] = read-out: Tumor necrosis factor (Homo sapiens) (UniProt P01375); experiment: BSK_LPS_TNFa: BioMAP Diversity Plus: LPS Assay for Tumour Necrosis Factor alpha (TNFa) Biomarker Activity (AID 2283085); settings: primary human HUVEC with PBMC; actives raise or lower the signal;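 for AC50: TNFa protein level quantified by ELISA in the co-culture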
Method in brief: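 Read-out is ELISA of TNFa in primary human endothelial cell–PBMC co-cultures at 24 h after compound. Activity in either direction was fitted against DMSO.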

[9] = read-out: Vascular cell adhesion molecule 1 (VCAM1), VCAM1 (gene 7412); experiment: BSK_LPS_VCAM1: BioMAP Diversity Plus: LPS Assay for Vascular cell adhesion molecule 1 (VCAM1) Biomarker Activity (AID 2283086); settings: primary human HUVEC with PBMC; actives raise or lower the signal
Method in brief: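 HUVEC + PBMC co-culture, LPS system; compound 24 h; VCAM-1 by ELISA; bidirectional fit vs DMSO control; parallel SRB (0.1%, TCA-fixed, 560 nm) for cytotoxicity.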

CD38, CD38 (gene 952) = experiment: BSK_SAg_CD38: BioMAP Diversity Plus: SAg Assay for CD38 Biomarker Activity (AID 2283087); settings: primary human HUVEC with PBMC; actives raise or lower the signal
Method in brief: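 Human HUVEC plus PBMC co-culture stimulated with superantigen; CD38 measured by ELISA 24 h after chemical dosing. Fluorescence read-out, bidirectional fit against DMSO; cytotoxicity tracked in parallel by SRB and Alamar Blue.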

Measured: AC50

Tumor necrosis factor (Homo sapiens), sequence (P01375 whole entry, looked up): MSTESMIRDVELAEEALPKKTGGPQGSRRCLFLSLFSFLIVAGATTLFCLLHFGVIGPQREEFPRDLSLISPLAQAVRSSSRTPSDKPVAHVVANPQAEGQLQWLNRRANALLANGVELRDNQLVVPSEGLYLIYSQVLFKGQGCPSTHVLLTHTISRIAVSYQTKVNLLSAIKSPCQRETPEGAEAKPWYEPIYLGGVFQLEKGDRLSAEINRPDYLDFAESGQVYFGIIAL

CCCN(CC)CC1COC2(CCC(C(C)(C)C)CC2)O1 (stereo unspecified)
active: [1] 15.7 µM | CD38, CD38 (gene 952) 14.7 µM
inactive: all other assays above

N#Cc1c[nH]cc1-c1cccc2c1OC(F)(F)O2
inactive: [1] | [5] | [7]
active: [2] 8.62 µM | [3] 14.8 µM | [4] 17.9 µM | [6] 26.3 µM | [8] 29.8 µM | [9] 20 µM | CD38, CD38 (gene 952) 29.1 µM

CC(C)N1C(=O)N(c2ccccc2)CSC1=NC(C)(C)C
active: [1] 17.1 µM | [2] 34 µM | [3] 30.6 µM | [4] 30.5 µM | [5] 33.2 µM | [6] 18.9 µM | [7] 32.6 µM | [8] 32.1 µM | [9] 31.6 µM | CD38, CD38 (gene 952) 30.7 µM

COC(=O)NC(=S)Nc1ccccc1NC(=S)NC(=O)OC
active: [6] 22.8 µM | CD38, CD38 (gene 952) 28.4 µM
inactive: all other assays above

CN=C=S
active: CD38, CD38 (gene 952) 10 µM
inactive: all other assays above

CCOC(=O)C(C)OC(=O)c1cc(Oc2ccc(C(F)(F)F)cc2Cl)ccc1[N+](=O)[O-] (stereo unspecified)
active: [2] 6.48 µM | [5] 2.12 µM | [8] 3.73 µM | CD38, CD38 (gene 952) 9.17 µM
inactive: all other assays above

Cc1nc(N(C)C)nc(OC(=O)N(C)C)c1C
not listed: [7]
inactive: all other assays above

CNC(=O)N(C)c1nnc(C(C)(C)C)s1
inactive: all assays above

CCNP(=S)(OC)O/C(C)=C/C(=O)OC(C)C (stereo unspecified)
inactive: all assays above

C=C(C)CN(CC)c1c([N+](=O)[O-])cc(C(F)(F)F)cc1[N+](=O)[O-]
active: [8] 5.11 µM | [9] 20 µM | CD38, CD38 (gene 952) 33.7 µM
inactive: all other assays above

CS(=O)(=O)c1ccc(C(=O)C2C(=O)CCCC2=O)c([N+](=O)[O-])c1
inactive: all assays above

CCOP(=O)(OCC)Oc1nc(Cl)c(Cl)cc1Cl
active: [2] 10.7 µM | [8] 35.9 µM | [9] 16.7 µM | CD38, CD38 (gene 952) 29.6 µM
inactive: all other assays above

CC(C)=CC1C(C(=O)OCc2coc(Cc3ccccc3)c2)C1(C)C (stereo unspecified)
inactive: all assays above

CC1(C)C(C(=O)OC(C#N)c2cccc(Oc3ccccc3)c2)C1(C)C (stereo unspecified)
active: [5] 6.92 µM | [8] 5.68 µM | CD38, CD38 (gene 952) 12.1 µM
inactive: all other assays above

CCNC(=O)NC(=O)C(C#N)=NOC
inactive: all assays above

C=CCOC(=O)C(C)(C)OC(=O)c1cc(-n2c(=O)cc(C(F)(F)F)n(C)c2=O)ccc1Cl
active: [6] 13.9 µM | CD38, CD38 (gene 952) 10.8 µM
not listed: [7]
inactive: all other assays above

CCSC(=O)N1CCCCCC1
inactive: all assays above

CC(C)N1C(=O)c2ccccc2NS1(=O)=O
not listed: [7]
inactive: all other assays above

CCOc1nc(C(Cl)(Cl)Cl)ns1
inactive: all assays above

COCc1cnc(C2=NC(C)(C(C)C)C(=O)N2)c(C(=O)O)c1 (stereo unspecified)
inactive: all assays above

CC(C)Nc1nc(Cl)nc(NC(C)C)n1
active: [8] 7.35 µM
inactive: all other assays above

Cc1cc(C)nc(Nc2ccccc2)n1
active: [1] 26.8 µM | CD38, CD38 (gene 952) 20 µM
inactive: all other assays above

CNC(=O)Oc1cccc2ccccc12
active: [2] 13.3 µM | [5] 1.63 µM | [6] 20 µM | [9] 9.39 µM
inactive: all other assays above

CCCCC(O)(Cn1cncn1)c1ccc(Cl)cc1Cl (stereo unspecified)
active: [5] 3.81 µM
inactive: all other assays above

O=C1C2CC=CCC2C(=O)N1SC(Cl)(Cl)Cl (stereo unspecified)
active: [1] 25.2 µM | [6] 29 µM | [7] 31.4 µM | [8] 36.6 µM | [9] 14.3 µM | CD38, CD38 (gene 952) 30.5 µM
inactive: [2] | [3] | [4] | [5]

CC(C)C1(C)N=C(c2ncccc2C(=O)O)NC1=O (stereo unspecified)
inactive: all assays above

CCN(CC)c1nc(C)cc(OP(=S)(OC)OC)n1
active: [6] 20 µM | [8] 6.51 µM | [9] 20 µM | CD38, CD38 (gene 952) 20 µM
inactive: all other assays above

COCC(C)N(C(=O)CCl)c1c(C)csc1C (stereo unspecified)
active: [9] 3.97 µM
inactive: [1] | [2] | [3] | [4] | [5] | [6] | [8] | [9] | CD38, CD38 (gene 952)

CCOc1cc(C(C)(C)C)ccc1C1COC(c2c(F)cccc2F)=N1 (stereo unspecified)
active: [1] 26 µM | [2] 26.2 µM | [3] 30.5 µM | [4] 33.4 µM | [5] 32.1 µM | [6] 20.9 µM | [7] 36.8 µM | [8] 30.4 µM | [9] 31.4 µM | CD38, CD38 (gene 952) 18.8 µM

COc1ccc(-c2ccccc2)cc1NNC(=O)OC(C)C
active: [5] 1.84 µM | [8] 4.44 µM
inactive: all other assays above

Clc1nc(Cl)nc(Nc2ccccc2Cl)n1
inactive: all assays above

O=P(O)(O)CCCl
inactive: all assays above

CCCCC(C#N)(Cn1cncn1)c1ccc(Cl)cc1 (stereo unspecified)
active: [5] 12 µM
not listed: [7]
inactive: all other assays above

COP(=S)(OC)Oc1ccc([N+](=O)[O-])c(C)c1
active: [2] 10.6 µM | [4] 20 µM | [6] 20 µM | [9] 31.5 µM
inactive: all other assays above
